In experiment [1] the target is Dual specificity protein kinase CLK3 (Homo sapiens) (UniProt P49761). Conditions: at 1 µM.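 Note: each value is the mean inhibition of CLK3.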
Experiment [2] concerns the target Dual specificity tyrosine-phosphorylation-regulated kinase 1A (Homo sapiens) (UniProt Q13627). Conditions: at 0.1 µM.
For experiment [3] the target is unchanged. The note with it: at 1 µM.
Experiment [4] concerns the target Dual specificity tyrosine-phosphorylation-regulated kinase 1B (Homo sapiens) (UniProt Q9Y463). Conditions: at 0.1 µM.
Experiment [5] shares this target. Conditions: at 1 µM.
Experiment [6] concerns the target T1, Dual specificity tyrosine-phosphorylation-regulated kinase 2 (Homo sapiens) (UniProt Q92630).
T1 sequence (whole entry): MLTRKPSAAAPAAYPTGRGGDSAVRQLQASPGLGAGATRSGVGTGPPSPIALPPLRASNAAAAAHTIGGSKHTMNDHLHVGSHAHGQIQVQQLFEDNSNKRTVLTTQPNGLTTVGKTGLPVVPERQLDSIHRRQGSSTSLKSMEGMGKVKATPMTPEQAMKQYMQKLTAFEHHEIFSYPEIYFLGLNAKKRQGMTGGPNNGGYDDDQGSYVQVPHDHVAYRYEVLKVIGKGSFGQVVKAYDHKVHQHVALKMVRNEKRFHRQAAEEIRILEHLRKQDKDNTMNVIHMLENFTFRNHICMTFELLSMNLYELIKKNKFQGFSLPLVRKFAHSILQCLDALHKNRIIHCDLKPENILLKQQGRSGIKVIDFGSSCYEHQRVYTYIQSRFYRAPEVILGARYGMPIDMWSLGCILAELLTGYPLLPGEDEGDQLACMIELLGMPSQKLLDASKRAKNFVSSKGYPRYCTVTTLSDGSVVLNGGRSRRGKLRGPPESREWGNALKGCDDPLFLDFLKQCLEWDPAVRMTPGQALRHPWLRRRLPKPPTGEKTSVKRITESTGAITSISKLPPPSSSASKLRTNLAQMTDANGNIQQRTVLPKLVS
The note with it: at 0.1 µM.

The target in experiment [7] is T1, Dual specificity tyrosine-phosphorylation-regulated kinase 2 (Homo sapiens). The note with it: at 1 µM.
For experiment [8], the target named is Glycogen synthase kinase-3 alpha (Homo sapiens) (UniProt P49840). Conditions: at 0.1 µM.
Glycogen synthase kinase-3 alpha (Homo sapiens), sequence (P49840 2-483 limits assumed): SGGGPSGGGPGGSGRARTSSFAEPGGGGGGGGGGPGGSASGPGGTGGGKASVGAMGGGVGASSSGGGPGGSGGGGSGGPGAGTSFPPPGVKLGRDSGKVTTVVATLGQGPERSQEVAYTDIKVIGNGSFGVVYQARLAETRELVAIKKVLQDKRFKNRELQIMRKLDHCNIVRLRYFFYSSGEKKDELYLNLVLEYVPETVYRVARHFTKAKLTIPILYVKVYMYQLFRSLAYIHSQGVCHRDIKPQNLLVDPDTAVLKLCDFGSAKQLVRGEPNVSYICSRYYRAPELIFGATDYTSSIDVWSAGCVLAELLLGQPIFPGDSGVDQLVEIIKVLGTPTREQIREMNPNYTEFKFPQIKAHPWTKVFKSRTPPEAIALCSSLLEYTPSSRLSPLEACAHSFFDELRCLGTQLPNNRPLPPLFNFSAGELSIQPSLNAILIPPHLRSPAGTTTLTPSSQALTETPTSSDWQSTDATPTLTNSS
For experiment [9] the target is unchanged. Conditions: at 1 µM.
Experiment [10] concerns the target Glycogen synthase kinase-3 beta (Homo sapiens) (UniProt P49841). The note with it: at 0.1 µM.
Experiment [11] has the same target. The note with it: at 1 µM.
Experiment [12] has as its target Homeodomain-interacting protein kinase 1 (Homo sapiens) (UniProt Q86Z02). Conditions: at 0.1 µM.
Experiment [13] shares this target. The note with it: at 1 µM.
The target in experiment [14] is T2, Homeodomain-interacting protein kinase 4 (Homo sapiens) (UniProt Q8NE63).
T2 sequence (whole entry): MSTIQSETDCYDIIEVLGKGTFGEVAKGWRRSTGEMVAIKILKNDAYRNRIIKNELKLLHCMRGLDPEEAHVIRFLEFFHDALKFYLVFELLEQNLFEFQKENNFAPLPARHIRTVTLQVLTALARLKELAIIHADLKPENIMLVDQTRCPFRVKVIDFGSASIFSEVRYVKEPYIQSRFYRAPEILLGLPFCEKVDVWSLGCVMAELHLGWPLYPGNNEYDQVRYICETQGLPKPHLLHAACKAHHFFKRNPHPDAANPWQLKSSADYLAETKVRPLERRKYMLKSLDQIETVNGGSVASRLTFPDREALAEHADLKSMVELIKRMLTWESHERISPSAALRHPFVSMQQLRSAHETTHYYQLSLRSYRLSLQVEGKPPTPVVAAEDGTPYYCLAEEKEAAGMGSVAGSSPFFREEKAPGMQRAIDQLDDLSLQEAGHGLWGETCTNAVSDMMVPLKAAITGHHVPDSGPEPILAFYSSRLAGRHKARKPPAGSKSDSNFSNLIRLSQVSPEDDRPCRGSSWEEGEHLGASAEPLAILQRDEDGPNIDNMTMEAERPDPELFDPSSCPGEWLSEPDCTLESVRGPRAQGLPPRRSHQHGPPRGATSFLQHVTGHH
Conditions: at 0.1 µM.

For experiment [15], the target named is T2, Homeodomain-interacting protein kinase 4 (Homo sapiens). The note with it: at 1 µM.
Experiment [16] concerns the target Mitogen-activated protein kinase 9 (Homo sapiens) (UniProt P45984). Conditions: at 0.1 µM.
Experiment [17] shares this target. The note with it: at 1 µM.
The target in experiment [18] is Mitogen-activated protein kinase 1 (Homo sapiens) (UniProt P28482). Conditions: at 0.1 µM.
Mitogen-activated protein kinase 1 (Homo sapiens), sequence (P28482 whole entry): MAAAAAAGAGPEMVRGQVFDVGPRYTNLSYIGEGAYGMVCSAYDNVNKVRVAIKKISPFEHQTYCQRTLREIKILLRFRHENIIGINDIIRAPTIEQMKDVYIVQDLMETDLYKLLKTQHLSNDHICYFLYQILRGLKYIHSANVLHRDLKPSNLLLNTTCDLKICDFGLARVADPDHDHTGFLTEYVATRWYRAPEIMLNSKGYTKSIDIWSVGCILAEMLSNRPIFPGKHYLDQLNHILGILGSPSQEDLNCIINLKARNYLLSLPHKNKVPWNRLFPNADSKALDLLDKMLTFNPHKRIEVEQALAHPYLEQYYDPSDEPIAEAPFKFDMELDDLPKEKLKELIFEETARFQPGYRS
Experiment [19] shares this target. The note with it: at 1 µM.
Experiment [20] addresses Mitogen-activated protein kinase 3 (Homo sapiens) (UniProt P27361). Conditions: at 0.1 µM.

Molecules are shown by their SMILES.

Homeodomain-interacting protein kinase 1 (Homo sapiens), sequence (Q86Z02 whole entry, looked up): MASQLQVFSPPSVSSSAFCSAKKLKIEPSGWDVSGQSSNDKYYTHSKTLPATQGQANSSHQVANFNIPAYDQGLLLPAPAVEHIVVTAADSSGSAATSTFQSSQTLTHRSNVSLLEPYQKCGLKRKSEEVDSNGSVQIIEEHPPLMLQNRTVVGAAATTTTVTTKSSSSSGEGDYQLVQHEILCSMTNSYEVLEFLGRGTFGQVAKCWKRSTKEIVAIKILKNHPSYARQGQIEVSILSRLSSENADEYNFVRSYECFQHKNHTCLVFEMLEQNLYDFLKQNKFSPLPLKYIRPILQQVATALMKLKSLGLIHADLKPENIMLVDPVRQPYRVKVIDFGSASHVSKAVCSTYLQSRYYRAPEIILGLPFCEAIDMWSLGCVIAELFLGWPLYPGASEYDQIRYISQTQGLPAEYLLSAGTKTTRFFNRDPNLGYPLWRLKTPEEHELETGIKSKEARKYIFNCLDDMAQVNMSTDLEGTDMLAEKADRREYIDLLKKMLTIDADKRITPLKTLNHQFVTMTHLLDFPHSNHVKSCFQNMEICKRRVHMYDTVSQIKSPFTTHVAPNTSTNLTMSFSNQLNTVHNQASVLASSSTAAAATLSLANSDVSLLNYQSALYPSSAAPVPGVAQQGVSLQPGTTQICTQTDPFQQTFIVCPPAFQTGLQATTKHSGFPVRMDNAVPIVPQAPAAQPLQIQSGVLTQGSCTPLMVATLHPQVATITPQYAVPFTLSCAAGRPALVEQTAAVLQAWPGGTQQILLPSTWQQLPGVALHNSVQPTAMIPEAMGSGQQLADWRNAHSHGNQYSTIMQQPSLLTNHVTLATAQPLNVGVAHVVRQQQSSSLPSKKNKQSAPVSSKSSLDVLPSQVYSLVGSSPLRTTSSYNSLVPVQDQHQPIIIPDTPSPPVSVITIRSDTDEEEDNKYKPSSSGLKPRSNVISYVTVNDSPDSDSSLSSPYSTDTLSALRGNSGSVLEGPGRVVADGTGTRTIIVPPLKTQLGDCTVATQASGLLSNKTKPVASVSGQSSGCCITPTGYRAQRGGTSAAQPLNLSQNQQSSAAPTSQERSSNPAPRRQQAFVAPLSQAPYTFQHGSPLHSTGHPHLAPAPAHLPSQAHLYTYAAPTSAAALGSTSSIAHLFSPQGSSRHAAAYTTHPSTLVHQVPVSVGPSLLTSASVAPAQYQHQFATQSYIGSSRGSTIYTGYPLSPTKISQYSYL
Dual specificity protein kinase CLK3 (Homo sapiens), sequence (P49761 whole entry, looked up): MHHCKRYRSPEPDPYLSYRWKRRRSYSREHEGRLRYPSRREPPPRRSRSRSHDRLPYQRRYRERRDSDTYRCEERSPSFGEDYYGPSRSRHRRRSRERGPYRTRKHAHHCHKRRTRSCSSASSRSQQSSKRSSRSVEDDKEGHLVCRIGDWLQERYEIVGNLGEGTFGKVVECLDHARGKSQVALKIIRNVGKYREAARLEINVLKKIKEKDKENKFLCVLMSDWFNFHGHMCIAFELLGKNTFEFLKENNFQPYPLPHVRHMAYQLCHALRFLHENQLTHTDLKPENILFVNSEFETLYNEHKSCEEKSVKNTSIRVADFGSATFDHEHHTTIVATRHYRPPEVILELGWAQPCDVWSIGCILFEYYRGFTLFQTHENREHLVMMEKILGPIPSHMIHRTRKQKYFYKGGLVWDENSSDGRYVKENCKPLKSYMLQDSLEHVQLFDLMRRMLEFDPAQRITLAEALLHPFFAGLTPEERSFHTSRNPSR
Mitogen-activated protein kinase 3 (Homo sapiens), sequence (P27361 whole entry): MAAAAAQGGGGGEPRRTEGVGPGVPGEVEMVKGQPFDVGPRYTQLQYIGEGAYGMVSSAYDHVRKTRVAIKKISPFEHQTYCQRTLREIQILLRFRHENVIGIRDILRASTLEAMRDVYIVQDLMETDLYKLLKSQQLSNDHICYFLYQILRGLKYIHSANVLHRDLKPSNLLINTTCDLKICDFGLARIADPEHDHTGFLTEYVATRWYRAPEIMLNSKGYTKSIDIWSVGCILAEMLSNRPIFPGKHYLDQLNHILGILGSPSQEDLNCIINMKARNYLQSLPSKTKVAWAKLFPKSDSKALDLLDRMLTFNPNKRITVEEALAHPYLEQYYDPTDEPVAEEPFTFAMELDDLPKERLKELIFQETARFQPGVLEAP
Mitogen-activated protein kinase 9 (Homo sapiens), sequence (P45984 whole entry, looked up): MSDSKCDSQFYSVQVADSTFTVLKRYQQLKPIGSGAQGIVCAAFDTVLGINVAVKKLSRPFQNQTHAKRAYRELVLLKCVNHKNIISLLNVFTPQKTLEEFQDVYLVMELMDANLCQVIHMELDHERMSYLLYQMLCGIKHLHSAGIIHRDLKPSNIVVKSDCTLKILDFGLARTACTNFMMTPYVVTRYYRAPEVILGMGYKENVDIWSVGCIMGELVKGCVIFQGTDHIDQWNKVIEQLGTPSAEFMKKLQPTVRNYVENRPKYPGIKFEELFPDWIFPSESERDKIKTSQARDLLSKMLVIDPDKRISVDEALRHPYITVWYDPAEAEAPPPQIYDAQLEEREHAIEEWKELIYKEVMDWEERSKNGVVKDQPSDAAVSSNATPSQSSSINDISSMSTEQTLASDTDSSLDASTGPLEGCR
Glycogen synthase kinase-3 beta (Homo sapiens), sequence (P49841 whole entry, looked up): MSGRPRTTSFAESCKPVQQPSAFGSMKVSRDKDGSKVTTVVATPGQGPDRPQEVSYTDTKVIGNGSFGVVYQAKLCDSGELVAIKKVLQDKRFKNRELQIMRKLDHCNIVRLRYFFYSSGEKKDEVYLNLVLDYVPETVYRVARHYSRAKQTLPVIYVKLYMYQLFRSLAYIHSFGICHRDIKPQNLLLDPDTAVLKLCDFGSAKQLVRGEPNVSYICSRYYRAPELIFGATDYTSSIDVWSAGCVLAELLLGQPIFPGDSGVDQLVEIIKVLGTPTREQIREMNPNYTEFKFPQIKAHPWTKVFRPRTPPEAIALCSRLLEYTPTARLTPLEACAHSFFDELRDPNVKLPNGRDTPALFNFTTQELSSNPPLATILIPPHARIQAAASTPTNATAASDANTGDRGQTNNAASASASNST
Dual specificity tyrosine-phosphorylation-regulated kinase 1B (Homo sapiens), sequence (Q9Y463 whole entry, looked up): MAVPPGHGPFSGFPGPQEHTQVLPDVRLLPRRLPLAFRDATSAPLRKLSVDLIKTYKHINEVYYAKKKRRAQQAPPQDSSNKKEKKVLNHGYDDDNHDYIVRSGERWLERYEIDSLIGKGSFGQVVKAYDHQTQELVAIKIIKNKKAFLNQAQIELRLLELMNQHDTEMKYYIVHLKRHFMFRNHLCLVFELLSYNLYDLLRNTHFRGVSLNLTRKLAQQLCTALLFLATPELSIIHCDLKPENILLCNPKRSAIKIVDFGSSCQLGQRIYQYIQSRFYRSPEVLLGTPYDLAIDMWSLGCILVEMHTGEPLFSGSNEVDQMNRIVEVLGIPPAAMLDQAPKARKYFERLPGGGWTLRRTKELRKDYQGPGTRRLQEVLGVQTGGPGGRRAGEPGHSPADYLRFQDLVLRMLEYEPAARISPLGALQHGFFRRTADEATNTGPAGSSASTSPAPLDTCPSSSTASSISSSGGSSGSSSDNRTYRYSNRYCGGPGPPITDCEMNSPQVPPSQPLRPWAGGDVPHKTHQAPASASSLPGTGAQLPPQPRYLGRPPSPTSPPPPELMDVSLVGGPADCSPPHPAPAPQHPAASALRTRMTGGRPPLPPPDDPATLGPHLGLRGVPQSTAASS

Take `CCNC(=O)O[C@H]1CN[C@H](C#Cc2cc3ncnc(Nc4ccc(OCc5cccc(F)c5)c(Cl)c4)c3s2)C1`: the inhibition in experiment [1] was determined as 2.52%; in [2] it was 1.66%; in experiment [3], 3.98%; in experiment [4], 0.74%; in experiment [5], 1.59%; in experiment [6], 3.13%. Besides, the inhibition in [7] stood at 5.14%; in experiment [8], 3.4%; in experiment [9], 9.61%; in experiment [10], 2.01%; in experiment [11], 8.04%; in experiment [12] it was 2.47%. Besides, the inhibition in experiment [13] is 5.41%; in experiment [14], 2.15%; in [15] it was 0.62%; in [16], 1.6%; in experiment [17] it was 4.37%; in experiment [18], 1.5%. Further, the figures for the inhibition in experiment [19] and in experiment [20] were 2.66% and 0.46%, respectively.

Regarding `COc1cccc(-c2c[nH]c3c(N/N=C/c4ccncc4)ncnc23)c1`, the inhibition amounted to 14% in [1]; 16.1% in experiment [2]; 58.5% in experiment [3]; 11.3% in experiment [4]; 50.5% in experiment [5]; 11.7% in [6]. Also, the inhibition in experiment [7] stood at 57.8%; in [8] it was 78.9%; in [9] it was 83.5%; in [10], 76.6%; in experiment [11], 83.5%; in [12], 5.99%. The inhibition was 41.7% in experiment [13]; 10.1% in experiment [14]; 43.2% in experiment [15]; 2.08% in [16]; 8.51% in [17]; 1.55% in experiment [18]. The inhibition in experiment [19] was determined as 5.09%; in [20], 1.78%.

On to `CCN1CCC(CC(=O)Nc2n[nH]c3nnc(-c4cccc(F)c4F)cc23)CC1`, for which the inhibition stood at 2.16% in experiment [1]; 10.4% in [2]; 53.1% in [3]; 7.85% in experiment [4]; 46.9% in [5]; 1.7% in experiment [6]. Moreover, the inhibition was 5.64% in [7]; 88.8% in [8]; 93.9% in experiment [9]; 85% in [10]; 94.4% in [11]; -3.8% in experiment [12]. For the same compound, the inhibition was 8.59% in experiment [13]; 0.11% in experiment [14]; 3% in experiment [15]; 2.02% in [16]; -0.48% in experiment [17]; 4.04% in experiment [18]. In addition, the inhibition in [19] worked out at 2.72%; in experiment [20], 3.44%.

Turning to `CS(=O)(=O)CCNCc1ccc(-c2ccc3ncnc(Nc4ccc(OCc5ccccc5)c(C(F)(F)F)c4)c3c2)o1`, the inhibition is 0.19% in experiment [1]; 2.36% in experiment [2]; 4.91% in experiment [3]; -2.07% in [4]; -0.6% in [5]; 3.17% in experiment [6]. In addition, the inhibition in experiment [7] was 0.91%; in [8], 3.36%; in [9], 3.82%; in experiment [10], 3.13%; in [11], 3.51%; in experiment [12], -3.76%. Further, the inhibition was -0.23% in experiment [13]; -0.74% in [14]; -1.78% in experiment [15]; 2.51% in experiment [16]; 0.92% in [17]; 4.58% in experiment [18]. Further, the inhibition in experiment [19] came to 5.24%; in experiment [20], 3.56%.

Take `CN1CCC(n2cnc(-c3ccc(F)cc3)c2-c2ccnc(N)n2)CC1`: the inhibition came to 1.25% in [1]; 1.69% in experiment [2]; 6.19% in experiment [3]; 0.68% in [4]; 2.08% in experiment [5]; 2.29% in [6]. Besides, the inhibition in experiment [7] is 12.5%; in experiment [8], 1.36%; in [9], 7.39%; in experiment [10], 1.11%; in experiment [11], 8.08%; in [12] it was 3.64%. For the same compound, the inhibition in experiment [13] was found to be 24.8%; in experiment [14], 1.91%; in experiment [15] it was 16.7%; in experiment [16] it was 2.6%; in experiment [17] it was 11.3%; in [18] it was 0.3%. The inhibition in [19] turned out to be 2.71%; in experiment [20], 3.88%.

On to `Nc1nc(-c2ccc(F)cc2)c(-c2ccc3ncccc3n2)s1`, for which the inhibition in experiment [1] came to 6.28%; in experiment [2], 8.98%; in experiment [3], 37.4%; in experiment [4] it was 3.54%; in [5], 19.8%; in experiment [6], 3.22%. The inhibition worked out at 5.03% in experiment [7]; 12.1% in [8]; 20.8% in experiment [9]; 11% in [10]; 19.6% in experiment [11]; 4.79% in experiment [12]. The inhibition in experiment [13] was determined as 13.9%; in experiment [14], 4.95%; in experiment [15] it was 11%; in experiment [16], 6.33%; in experiment [17], 25.3%; in experiment [18], 4.29%. The inhibition was found to be 5.05% in [19] and 3.56% in [20].

For the origin of these results see ChEMBL document CHEMBL1961873, “Compounds: GSK PKIS; Assays: Nanosyn kinase panel” (2012).
